A selection: hits, their analogues and other compounds. The true share with any hit is near 21%.
CHX counter = counter-screen for Shiga toxin inhibitors: cycloheximide protein synthesis inhibition; cell reporter, cycloheximide protein synthesis inhibition counterscreen; max response, %; 12% of 300,000 active; AID 2314; in the data active means max response mostly above about 13%, no sharp cut-off; inactive means mostly below about 14%; further: read at 38.3 µM for the half of the compounds with a filed dose
HCMV antiviral = inhibitors of human cytomegalovirus; HFF cells, HCMV-luciferase reporter, 72 h; hits give low values; activity change, negative = inhibition, % at 57.5 µM; 4.5% of 410,000 active; in the data active means activity change below about -60%; inconclusive means no clear call, values can overlap the other calls; inactive means above about -39%
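HFF cells seeded 16 h at 37C, treated with compounds, infected with luciferase-reporter HCMV at MOI 1 PFU/cell; luciferase read at 72 h post infection, normalized to buffer-only and Salinomycin controls.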
Pf growth 48h = P. falciparum growth inhibition at 48 hours (one generation); P. falciparum luciferase growth in erythrocytes, 48 h; Potency, µM (highest dose often 28.7 µM), actives largely listed as inhibitors; 5.9% of 310,000 active; AID 504832
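Luciferase-expressing P. falciparum in infected erythrocytes (2% hematocrit, 0.1% parasitemia final) in RPMI 1640/0.5% Albumax were exposed to compound for 48 hours at 37 C, 5% CO2; growth read as luminescence.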
Shiga toxin inh = inhibitors of Shiga toxin in Vero cells; inhibition, % at 38.7 µM; Vero cells, Shiga toxin protein synthesis inhibition reporter; 9.2% of 290,000 active; in the data active means inhibition mostly above about 28%, no sharp cut-off; inactive means mostly below about 43%
Pf growth 96h = P. falciparum growth inhibition at 96 hour, primary screen for plastid delayed-death inhibitors. Potency, µM (series often up to 28.7 µM), hits mostly inhibitors. 6.9% of 320,000 active. AID 504834. P. falciparum luciferase reporter growth, 96 h
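P. falciparum expressing integrated firefly luciferase, in erythrocytes at 2% hematocrit, 0.05% parasitemia, incubated with compounds 96 h at 37 C, 5% CO2. Growth inhibition read as loss of luminescence; two-generation exposure targets delayed-death apicoplast inhibitors.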
HCV inh = HCV inhibition; Huh7.5.1 HCVcc-Cre infection, luciferase reporter, 44 h; Potency, µM (highest dose often 41.8 µM), usual class: inhibitors; 3.4% of 340,000 active; AID 651820
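Compounds are dispensed onto cells plated 4 h earlier at 1,000 per well, with HCVcc-Cre virus (about 0.5 moi) added next. Following 44 h of culture, luminescent signal is measured for 15 sec after 15 min with substrate at room temperature.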
Hits are given with their value; - = inactive; ? = inconclusive; . = no result given. Unless noted, the call rests on the fitted dose curve; in most records, active means well fitted inhibition curve with a large enough effect; inconclusive means small, poorly fitted or top-dose-only effect, or another doubt; inactive means no such curve, though single readings can be large or run the other way.

SMILES	CHX counter	HCMV antiviral	Pf growth 48h	Shiga toxin inh	Pf growth 96h	HCV inh
O=C(c1ccccc1)c1ccc(N2CCCC2)cc1	23.5	-	-	53.1	?	-
COc1ccc([N+](=O)[O-])cc1NCc1c(F)cccc1F	.	-	.	.	.	.
CC(C(=O)c1ccc(-c2ccccc2)cc1)[n+]1cccc(NC(=O)c2ccccc2)c1 (centres undefined)	-	-99	?	-	-	-
O=C(CNC(=O)c1sc2ccccc2c1Cl)NCc1cccc(C(F)(F)F)c1	.	-	?	.	-	-
CCOC(=O)c1nc(-c2ccccc2)oc1N(C)C	16.5	-	-	-	.	-
CC(C)(C)OC(=O)N1CCC(CC2CC(c3ccc(Cl)cc3)=NO2)(C(=O)NCC2CCCCC2)CC1 (centres undefined)	32	-	-	47	?	-
CCSc1nnc(SCC(=O)Nc2cc(C)on2)s1	.	-	.	.	.	-
CCCCc1c(C)c2ccc(OC)c(/C(C)=N\O)c2oc1=O	19	-	-	-	-	?
NNc1ncnc2sc3c(c12)CCC3	-	-	?	-	?	?
CC(=O)Nc1ccc(S(=O)(=O)Nc2cccc(-c3ccc4nncn4n3)c2)cc1	-	-	-	-	2.08µM	-
COc1ccc(CCN(C(=O)c2snc(C(N)=O)c2N)C(C)C(=O)NC2CCCCC2)cc1OC (centres undefined)	-	-	?	-	-	-
O=C1NCCCC1C(=O)Nc1ccccn1 (centres undefined)	-	-	-	-	-	-
COc1ccc(-n2cc(CNCc3cccnc3)c(-c3cccc(F)c3)n2)cc1	-	-	13.1µM	-	?	-
O=C(c1ccccc1-c1nc2ccccc2[nH]1)N1CCCCC1	-	-	-	-	-	-
Cc1[nH]nc2c1C(c1ccccc1F)CC(=O)N2 (centres undefined)	13	-	-	-	-	-
CC(C)(C)c1nnc(SCC(=O)c2ccccc2)n(N)c1=O	56.8	-	-	63.5	-	-
Cn1c(SCc2ccccn2)nnc1-c1ccncc1	-	-	-	-	.	-
CCOC(=O)c1snc(-c2ccc(F)cc2)c1N	35	-	-	103	.	-
N/C(=N\OC(=O)Nc1ccccc1)c1cccc(C(F)(F)F)c1	29	-	?	43	?	-
C=CCNC(=O)c1onc(CSc2ccccn2)c1C(=O)NCC=C	-	-	-	-	-	-
O=C(Nc1ccc2c(c1)OCCO2)C1CCN(C(=O)c2ccc([N+](=O)[O-])cc2)CC1	-	-	-	-	-	-
CC1CCN(S(=O)(=O)c2cccc(S(=O)(=O)N3CCCC3)c2)CC1	-	?	-	-	-	-
O=S(=O)(c1ccc(F)cc1)c1nc(-c2ccco2)oc1Nc1ccc(F)cc1	-	-74	?	-	?	?
O=C(N/N=C/c1ccncc1)c1cccc(S(=O)(=O)Nc2ccc(Cl)cc2)c1	-	-	-	-	-	-
O=C(NC1(C(F)(F)F)C(=O)Nc2c1c(=O)[nH]c(=O)n2-c1ccccc1)c1ccccc1Cl (centres undefined)	.	-	.	.	.	.
SMILES	CHX counter	HCMV antiviral	Pf growth 48h	Shiga toxin inh	Pf growth 96h	HCV inh
COC(=O)Nc1ccc2c(c1)OCO2	-	-	?	-	-	-
O=C(CCN1C(=O)c2ccccc2S1(=O)=O)Nc1ccc2c(c1)OCCO2	34.2	-	-	-	-	-
Cc1cccc(NC(=O)c2cccc(NC(=O)c3ccco3)c2)c1C	.	-	.	.	.	-
COc1cc(NC(C)=O)c2ncccc2c1Br	.	-	.	.	.	.
COC(=O)C1CCCN1S(=O)(=O)c1ccc([N+](=O)[O-])cc1 (centres undefined)	-	-	-	.	?	-
CC1CC1c1ccc(/C=C(\C#N)C(=O)Nc2ccccc2Cl)o1 (centres undefined)	51.7	-	-	30.1	-	-
CC(C)NS(=O)(=O)c1cc(F)ccc1CN1C(=O)c2cccnc2C1=O	-	-	-	-	2.1µM	-

Bioassay records from PubChem BioAssay.
